Our source for the Potency and activity change, negative = inhibition values is PubChem BioAssay (Tox21).

The nature of assay [1]: qHTS assay to identify small molecule antagonists of the thyroid receptor (TR) signaling pathway - cell viability counter screen (AID 743064). Note: nearly all actives have a fitted effect of over 50% in size. Note: potency is the fitted concentration of half-maximal effect. The conditions noted are these: GH3.TRE-Luc viability, CellTiter-Fluor, 24 h; series mostly up to 70.3 µM. The essentials:
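Rat GH3 pituitary tumor cells stably expressing two TR response elements driving luciferase were plated, rested 4 h, then dosed with library compounds and T3 (1 nM final). After 23.5 h at 37 °C, CellTiter-Fluor was added for 30 min and fluorescence recorded.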
On the technique in general: In qHTS, concentration-response curves come from the screen itself.

Assay [2] can be described thus: qHTS assay to identify small molecule antagonists of the thyroid receptor (TR) signaling pathway (AID 743065). Note: nearly all actives have a fitted effect of over 55% in size. Note: potency is the fitted concentration of half-maximal effect. The conditions noted are these: GH3.TRE-Luc, T3-stimulated luciferase inhibition, 23.5 h; series mostly up to 70.3 µM. The essentials:
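Antagonism measured as loss of luciferase signal in GH3 cells stably carrying a TRE-luciferase reporter, co-treated with compound and T3 (1 nM final) for 23.5 h at 37 C. Viability was read in the same well by CellTiter-Fluor.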

Assay [3] deals with thyroid hormone receptor (rat, GH3 cells). The assay can be described thus: qHTS assay to identify small molecule agonists of the thyroid receptor (TR) signaling pathway (AID 743066; calls by dose curve). Conditions: GH3.TRE-Luc cells, TR agonist luciferase, 24 h; series mostly up to 83.9 µM.
The target in assay [4] is Estrogen receptor (Homo sapiens) (UniProt P03372). As to the kind of experiment: qHTS assay to identify small molecule antagonists of the estrogen receptor alpha (ER-alpha) signaling pathway (AID 743069; active = well fitted curve in the direction sought with a large enough effect in the signal ratio in the repeat runs, not every such curve was filed as active; the % refers to the signal ratio). Conditions: HEK293 ER-alpha-UAS-bla, beta-lactamase ratio, antagonist mode; series mostly up to 69.4 µM. The essentials: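 Antagonist mode: compounds in DMSO were co-added with 17beta-estradiol to ER-alpha-bla HEK293 cells (2% charcoal-stripped serum) and left 18 h at 37C. Reporter inhibition was measured as FRET fluorescence after 2 h LiveBLAzer substrate at room temperature.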

Assay [5] in a line: qHTS assay to identify small molecule antagonists of the estrogen receptor alpha (ER-alpha) signaling pathway - cell viability counter screen (AID 743074; calls by dose curve; note: nearly all actives have a fitted effect of over 45% in size; note: potency is the fitted concentration of half-maximal effect). The conditions noted are these: ERalpha-bla HEK293 viability, CellTiter-Glo luminescence, 18 h; series mostly up to 69.4 µM.
Assay [6] has as its target Estrogen receptor (Homo sapiens) (UniProt P03372). As to the kind of experiment: qHTS assay to identify small molecule agonists of the estrogen receptor alpha (ER-alpha) signaling pathway (AID 743075; calls by dose curve). Conditions: HEK293 ER-alpha-UAS-bla, beta-lactamase FRET ratio, 18 h; series mostly up to 70.1 µM.
Assay [7] shares this target. As to the kind of experiment: qHTS assay to identify small molecule agonists of the estrogen receptor alpha (ER-alpha) signaling pathway using the BG1 cell line (AID 743079). Note: nearly all actives have a fitted effect of over 20% in size. Note: potency is the fitted concentration of half-maximal effect. Conditions: BG1Luc4E2 cells, ERE-luciferase agonist, 22 h; series mostly up to 70.3 µM.
The nature of assay [8]: qHTS assay to identify small molecule antagonists of the estrogen receptor alpha (ER-alpha) signaling pathway using the BG1 cell line (AID 743080; calls by dose curve;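 note: BG1 cells stimulated with 17beta-estradiol alongside compound; nearly all actives have a fitted effect of over 25% in size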). The conditions noted are these: BG1Luc4E2 ERE-luciferase antagonist mode, luminescence; activity change, negative = inhibition: at 70.3 µM (top of the series) unless noted. The essentials: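 Endogenous full-length ER-alpha in BG1-Luc-4E2 cells drives a stably integrated 4×ERE luciferase gene; compounds were tested against 17beta-estradiol over 21.5 h, with luminescence and multiplexed viability fluorescence recorded.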

Assay [9] in a line: qHTS assay to identify small molecule antagonists of the estrogen receptor alpha (ER-alpha) signaling pathway using the BG1 cell line - cell viability counter screen (AID 743081).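 Note: compound given together with 17beta-estradiol as the ER stimulus; nearly all actives have a fitted effect of over 45% in size.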 Note: potency is the fitted concentration of half-maximal effect. The conditions noted are these: BG1Luc4E2 viability, CellTiter-Fluor, 22 h; series mostly up to 70.3 µM.
The target in a further assay is Aromatase (Homo sapiens) (UniProt P11511). The assay can be described thus: qHTS assay to identify aromatase inhibitors (AID 743083). Note: nearly all actives have a fitted effect of over 55% in size. Note: potency is the fitted concentration of half-maximal effect. The conditions noted are these: MCF-7 aro ERE, testosterone-driven ERE luciferase, 24 h; series mostly up to 70.3 µM.

SMILES strings stand for the structures. Where “and” joins values, the source holds several entries; their conditions need not be identical. Identical values can stand only once. Results filed as inconclusive are left out. Some compounds were tested as several samples or in several runs, with calls that do not always agree. Calls of active or inactive are those of the source. Unless noted, calls come from the whole dose curve; as a rule, active = well fitted curve in the direction sought with a large enough effect in the repeat runs; inconclusive = weak or mixed curves; inactive = no such curve, though single readings can be large; an effect the other way counts as inactive or inconclusive.
% is set by controls: 0 for no effect and ±100 for the full control effect.

Sequence of Estrogen receptor (Homo sapiens) (P03372 whole entry, looked up): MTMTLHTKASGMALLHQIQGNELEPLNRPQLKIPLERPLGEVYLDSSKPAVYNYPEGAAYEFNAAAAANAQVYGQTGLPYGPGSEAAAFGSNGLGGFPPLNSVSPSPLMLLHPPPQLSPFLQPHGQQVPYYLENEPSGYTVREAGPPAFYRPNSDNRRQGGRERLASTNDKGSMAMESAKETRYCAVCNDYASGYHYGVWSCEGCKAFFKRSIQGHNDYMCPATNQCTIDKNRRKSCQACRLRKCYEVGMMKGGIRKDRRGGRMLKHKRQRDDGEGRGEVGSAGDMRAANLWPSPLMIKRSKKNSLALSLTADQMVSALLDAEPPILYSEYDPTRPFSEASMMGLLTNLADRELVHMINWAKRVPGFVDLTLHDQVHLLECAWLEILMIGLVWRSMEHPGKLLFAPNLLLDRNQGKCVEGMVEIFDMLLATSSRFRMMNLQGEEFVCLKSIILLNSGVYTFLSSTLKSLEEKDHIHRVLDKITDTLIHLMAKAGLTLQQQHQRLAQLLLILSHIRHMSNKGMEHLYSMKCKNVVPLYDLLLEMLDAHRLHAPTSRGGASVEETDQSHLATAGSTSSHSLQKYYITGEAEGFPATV
Sequence of Aromatase (Homo sapiens) (P11511 whole entry, looked up): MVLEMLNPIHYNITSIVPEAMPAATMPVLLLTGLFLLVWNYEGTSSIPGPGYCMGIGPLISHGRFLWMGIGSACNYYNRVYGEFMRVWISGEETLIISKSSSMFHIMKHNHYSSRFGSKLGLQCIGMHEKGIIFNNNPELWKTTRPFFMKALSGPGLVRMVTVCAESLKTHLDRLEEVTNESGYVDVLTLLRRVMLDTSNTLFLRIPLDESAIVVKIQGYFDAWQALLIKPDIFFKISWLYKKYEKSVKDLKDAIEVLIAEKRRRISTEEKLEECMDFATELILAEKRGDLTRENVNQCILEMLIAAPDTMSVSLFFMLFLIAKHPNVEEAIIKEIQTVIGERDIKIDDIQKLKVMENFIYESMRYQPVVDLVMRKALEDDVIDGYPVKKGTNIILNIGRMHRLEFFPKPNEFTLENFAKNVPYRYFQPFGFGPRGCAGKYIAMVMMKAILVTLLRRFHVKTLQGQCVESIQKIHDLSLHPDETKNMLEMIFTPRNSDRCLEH

With `CCC(=O)C(CC(C)N(C)C)(c1ccccc1)c1ccccc1` (stereo not given), the Potency in assay [1] is 24.4 µM (active) and 27.1 µM (active) and 33 µM (active); in assay [2], 27.4 µM (active) and 30.4 µM (active) and 41.5 µM (active). The Potency result in [3], in [4], in [5], in assay [6], in assay [7] and in [8] was “inactive” each time. For the same compound, the Potency result (in assay [9]; with Aromatase (Homo sapiens)) was “inactive” in each case.
For `CCC[N+]1(C)CCCCC1`, the Potency result (in [1]; in [2]; in assay [3]; in assay [5]; in assay [9]; in the assay with Aromatase (Homo sapiens)) was “inactive” each time.
Turning to `CCCC[n+]1cccc(C)c1`, the Potency entry (in assay [1]; in [2]; in assay [3]; in assay [5]; in [9]; with Aromatase (Homo sapiens)) was “inactive” each time.
For `CCNc1nc(Cl)nc(NCC)n1`, the Potency result in assay [1], in assay [2], in assay [3], in [4], in assay [5] and in [6] was “inactive” each time. Besides, the Potency result (in assay [7]; in assay [8]; in assay [9]; in the assay with Aromatase (Homo sapiens)) was “inactive” each time.
For `CCCC[N+]1(C)CCCCC1`, the Potency result (in [1]; in assay [2]; in assay [3]; in assay [5]; in assay [9]; with Aromatase (Homo sapiens)) was “inactive” throughout.
Consider `CCCCCCCCCCCCCCCCn1cc[n+](C)c1`, for which, in assay [3], the Potency entry is “inactive”. The Potency entry in assay [9] was “inactive and 49 µM (active) and 27.4 µM (active)”.
Regarding `COc1ccc(N)cc1`, the Potency result (in [1]; in assay [2]; in assay [3]; in assay [5]; in assay [9]; with Aromatase (Homo sapiens)) was “inactive” in each case.
Regarding `O=c1nc(O)n(Cl)c(=O)n1Cl`, the Potency entry (in assay [1]; in assay [3]; in assay [5]; in [9]; with Aromatase (Homo sapiens)) was “inactive” each time.
For the compound `O=[N+]([O-])O`, the Potency entry (in assay [1]; in [5]; in assay [9]; with Aromatase (Homo sapiens)) was “inactive” each time.
Regarding `CNC`, the Potency entry (in assay [1]; in assay [5]; in [8]; in assay [9]; with Aromatase (Homo sapiens)) was “inactive” each time.
As to `CCCC[n+]1ccc(C)cc1`, the Potency result was “inactive and 30.5 µM (active)” in assay [1]; “inactive and 48.7 µM (active)” in [5]; “inactive and 19.4 µM (active)” with Aromatase (Homo sapiens). Besides, the Potency result in assay [3] and in [9] was “inactive” each time.
Consider `COCC(=O)N(c1c(C)cccc1C)C(C)C(=O)OC` (stereo not given), for which the Potency result in [1], in assay [4], in assay [5], in [6], in assay [7] and in assay [8] was “inactive” each time. Besides, the Potency result (in assay [9]; with Aromatase (Homo sapiens)) was “inactive” throughout.
As to `CCCC[n+]1ccccc1C`, the Potency result (in assay [1]; in [5]; in [9]; in the assay with Aromatase (Homo sapiens)) was “inactive” throughout.
Regarding `CC[N+](CC)(CC)CC`, the Potency entry (in assay [1]; in assay [2]; in [3]; in assay [5]; in [9]; in the assay with Aromatase (Homo sapiens)) was “inactive” each time.
As for `CCCCCCn1cc[n+](C)c1`, the Potency result (in [1]; in assay [2]; in assay [3]; in assay [9]; in the assay with Aromatase (Homo sapiens)) was “inactive” each time.
For `O=c1[nH]c(=O)n(Cl)c(=O)n1Cl`, the Potency entry (in assay [1]; in assay [3]; in assay [5]; in assay [9]; with Aromatase (Homo sapiens)) was “inactive” in each case.
Turning to `Nc1ccccc1`, the Potency result (in assay [1]; in [3]; in assay [9]; with Aromatase (Homo sapiens)) was “inactive” in each case. In addition, the Potency entry in assay [5] was “inactive and 24.5 µM (active)”.
With `CC[n+]1ccccc1`, the Potency entry was “inactive and 34.1 µM (active)” in [1]; “inactive and 30.4 µM (active)” in [9]; “inactive and 54 µM (active)” with Aromatase (Homo sapiens). Besides, the Potency result in [3], in assay [5] and in [8] was “inactive” in each case.
As for `C[N+](C)(C)Cc1ccccc1`, the Potency result in assay [1], in assay [3], in [4], in [5], in assay [6] and in assay [7] was “inactive” each time. The Potency result (in assay [8]; in [9]; in the assay with Aromatase (Homo sapiens)) was “inactive” in each case.
Regarding `Oc1cccc2cccnc12`, the Potency entry in assay [3], in assay [5] and in assay [9] was “inactive” throughout.
As to `C=CCOC(Cn1ccnc1)c1ccc(Cl)cc1Cl` (stereo not given), the Potency was 54.6 µM (active) in assay [1]; 23.7 µM (active) and 61.3 µM (active) and 30.6 µM (active) in assay [2]; 944 nM (active) and 387 nM (active) and 433 nM (active) with Aromatase (Homo sapiens). For the same compound, the Potency result in assay [3], in assay [5] and in assay [9] was “inactive” in each case.
On to `CCn1cc[n+](C)c1C`, for which the Potency result (in [1]; in assay [5]; in assay [9]; in the assay with Aromatase (Homo sapiens)) was “inactive” each time.
As to `CCCCCCCCn1cc[n+](C)c1`, the Potency in [1] was 54.4 µM (active); in assay [2] it was 27.3 µM (active) and 54.9 µM (active); in the assay with Aromatase (Homo sapiens) it was 34.3 µM (active) and 27.5 µM (active) and 55 µM (active). Besides, the Potency result in [3] and in assay [9] was “inactive” throughout.
As to `CC(=O)O`, the Potency entry (in assay [1]; in assay [3]; in [5]; in assay [9]; with Aromatase (Homo sapiens)) was “inactive” each time.
For `Oc1ccccc1-c1ccccc1`, the Potency entry in assay [1], in assay [3], in assay [4], in assay [5], in [6] and in [7] was “inactive” in each case. Besides, the Potency result (in assay [8]; in [9]; in the assay with Aromatase (Homo sapiens)) was “inactive” throughout.
With `CCCCCCCCCCCCOS(=O)(=O)O`, the Potency result in assay [1], in [3], in assay [5] and in assay [9] was “inactive” in each case.
Consider `CCCn1cc[n+](C)c1`, for which the Potency result (in [1]; in assay [5]; in assay [8]; in assay [9]; with Aromatase (Homo sapiens)) was “inactive” each time.
`CCCCCCCCCCCC(=O)O`: the Potency entry in [1], in [3], in assay [5] and in assay [9] was “inactive” each time.
For the compound `CCC[N+]1(C)CCCC1`, the Potency result in assay [1], in assay [5] and in assay [9] was “inactive” each time.
For `CN(C)[C@@H]1C(=O)C(C(N)=O)=C(O)[C@@]2(O)C(=O)C3=C(O)c4c(O)cccc4[C@@](C)(O)[C@H]3[C@H](O)[C@@H]12`, the Potency result (in [1]; in assay [3]; in [5]; in assay [9]; in the assay with Aromatase (Homo sapiens)) was “inactive” in each case.
In the case of `N#CS`, the Potency result (in assay [1]; in assay [2]; in [3]; in [5]; in assay [9]; in the assay with Aromatase (Homo sapiens)) was “inactive” each time.
As to `O=C(O)COc1ccc(Cl)cc1Cl`, the Potency result in assay [1], in assay [5] and in assay [9] was “inactive” each time.
Take `O=S(=O)(O)O`: the Potency entry (in assay [1]; in [5]; in assay [9]; with Aromatase (Homo sapiens)) was “inactive” each time.
Turning to `O=C(O)c1ccccc1O`, the Potency entry in [1], in assay [3], in assay [5] and in [9] was “inactive” throughout.
On to `O=C(O)C(Cl)(Cl)Cl`, for which the Potency result (in [1]; in [2]; in assay [3]; in assay [5]; in assay [9]; with Aromatase (Homo sapiens)) was “inactive” throughout.
As to `O=P1(N(CCCl)CCCl)NCCCO1` (stereo not given), the Potency entry in assay [1], in assay [3], in assay [4], in assay [5], in assay [6] and in assay [8] was “inactive” each time. Further, the Potency entry (in assay [9]; in the assay with Aromatase (Homo sapiens)) was “inactive” each time. In addition, the Potency entry in [7] is “inactive and 27.3 µM (active)”.
Take `CCCCCCCCCCn1cc[n+](C)c1`: in assay [8], the activity change, negative = inhibition is -3.71% [at 95 µM] (active).
Consider `O=C(O)CC(O)(CC(=O)O)C(=O)O`, for which the Potency result (in assay [1]; in assay [2]; in assay [3]; in assay [5]; in [9]; with Aromatase (Homo sapiens)) was “inactive” each time.
